Assay results as given in PubChem BioAssay AID651598 (Sanford-Burnham Center for Chemical Genomics, 2012).
Values joined by “and” are separate entries in the source; they are usually repeats but may differ in a detail not shown here. Equal values may be shown once.

biological target: Apelin receptor (Homo sapiens) (UniProt P35414); assay: apelin receptor (APJ) antagonists, SAR follow-up, counter-screen for CXCR6 antagonist project, cell-based, beta-arrestin, DiscoveRx, panel, CHO-K1 (AID 651598); details: CHO-K1 PathHunter beta-arrestin luminescence, antagonist mode; run 4, at 80 µM (top of the series)
Sequence (P35414 whole entry, looked up): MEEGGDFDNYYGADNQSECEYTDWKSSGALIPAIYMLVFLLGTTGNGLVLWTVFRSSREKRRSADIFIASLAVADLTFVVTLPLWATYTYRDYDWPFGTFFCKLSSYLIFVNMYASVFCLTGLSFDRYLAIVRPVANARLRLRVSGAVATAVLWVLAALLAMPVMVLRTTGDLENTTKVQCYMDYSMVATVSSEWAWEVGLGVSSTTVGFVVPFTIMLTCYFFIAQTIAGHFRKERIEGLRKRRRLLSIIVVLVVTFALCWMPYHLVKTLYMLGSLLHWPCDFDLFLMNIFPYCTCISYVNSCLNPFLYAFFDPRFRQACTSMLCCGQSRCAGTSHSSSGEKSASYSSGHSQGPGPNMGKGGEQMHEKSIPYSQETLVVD

Compound | inhibition
COc1cc(C(=O)NC2CCN(CC(=O)Nc3ccccc3)CC2)cc(OC)c1OC | -1.54%
COc1cc(C(=O)NC2CC3CCCC(C2)N3CC(=O)Nc2ccccc2)cc(OC)c1OC (stereo not drawn) | 17% and 11.6% and 7.8%
COc1cc(C(=O)NC2CC3CCC(C2)N3CC(=O)Nc2ccccc2)cc(OC)c1OC (stereo not drawn) | -13.5% and 16.7%
